From paper PMC9574860, “Chemical Toolkit for PARK7: Potent, Selective, and High-Throughput” (Journal of Medicinal Chemistry, 2022) come the findings set out here.

Hit rate of the full screen: of about 7,900 compounds, about 400 (5.1%) showed an effect of 50% or more. What follows is part of a selection rich in strong results, with near analogues and random picks from the rest.

For the test, the target named is Parkinson's disease protein 7 (PARK7/DJ1) (human, UniProt Q99497). In words: primary screen, percent inhibition; read as competition with a fluorescent probe by fluorescence polarization; higher = more effect of the substance. Particulars: 100 µM. In short, it runs like this: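 Covalent fragments at 100 μM final were incubated 2 h with 0.2 μM PARK7, then 20 nM probe JYQ-107 added for a further 2 h. Fluorescence polarization read at 480/520 nm; relative FP loss versus reference controls gave remaining enzyme activity.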
Chain of Parkinson's disease protein 7 (PARK7/DJ1) (Q99497 whole entry, looked up, the tested form may be a part): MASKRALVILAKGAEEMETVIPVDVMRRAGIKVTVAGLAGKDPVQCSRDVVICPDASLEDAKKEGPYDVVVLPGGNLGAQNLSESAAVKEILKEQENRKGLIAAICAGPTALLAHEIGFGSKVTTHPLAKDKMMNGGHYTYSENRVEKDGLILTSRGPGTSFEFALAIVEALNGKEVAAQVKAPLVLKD
On to `OB(O)c1ccc(-c2ccccc2)cc1F`, for which the Inhibition % was determined as 24.2%. Take `O=C(CCl)Nc1ccccc1-c1ccccc1`: the Inhibition % turned out to be 8.41%. On to `Cc1ccc(S)nn1`, for which the Inhibition % was determined as 28.1%. As to `CN(Cc1cc(Br)cs1)C(=O)CCl`, the Inhibition % turned out to be 42.9%.

Take `Cn1ncnc1NS(=O)(=O)c1ccc(S(=O)(=O)F)cc1`: the Inhibition % was 5.71%. As to `C=CC(=O)NCc1ccc(CN2CCCCCC2)cc1`, the Inhibition % is reported as 13.2%. On to `N#Cc1ncn(CC(=O)N(C2=CCCCC2)C2CC2)n1`, for which the Inhibition % is 29.4%. For `Cn1cc(NS(=O)(=O)c2ccc(S(=O)(=O)F)cc2)cn1`, the Inhibition % is 33%.

Regarding `O=S(=O)(F)c1ccc(Cn2cnc(Br)n2)cc1`, the Inhibition % worked out at 12.6%. Regarding `C=CC(=O)N1CCCC(c2nn(C)cc2C(=O)O)C1` (stereo not drawn), the Inhibition % amounted to 0.724%.

Consider `Cc1ccc(NC(=O)CCl)cc1C`, for which the Inhibition % stood at 34.8%. Regarding `Cc1ccc(NC(=O)CCl)cc1S(=O)(=O)N(C)C`, the Inhibition % is listed as 10.4%. Under `CCCC(=O)NC1CCCN(c2ccc(C#N)nc2)C1` (stereo not drawn) stands 5.26%; under `Cl.O=S(=O)(F)CCNc1ccc(Cl)cc1`, 66%. Under `N#Cc1ncn(CCC(=O)NCc2ccc(F)cc2)n1` stands 7.22%; under `CCC1(C(=O)Nc2cccc(S(=O)(=O)F)c2)CCC1`, 93.8%.

Take `O=C(CCl)NCCCN1CCCC1=O`: the Inhibition % was 3.35%. With `Cl.O=C(CCl)c1ccncc1`, the Inhibition % was 95.3%.

As for `Cc1ccccc1N1CCN(C(=O)n2ccnc2)CC1`, the Inhibition % was 8.38%. Regarding `CN(Cc1nc2ccccc2[nH]1)S(=O)(=O)C1=CCCCC1`, the Inhibition % was found to be 8.82%. As to `Cc1cc(I)ccc1NC(=O)CCl`, the Inhibition % is on record as 7.36%. Under `C=CC(=O)NCCC(=O)N1c2ccccc2CCC1C` (stereo not drawn) stands 5.89%; under `Nc1cccnc1S(=O)(=O)F`, 81.4%. Consider `C=CC(=O)N1CCC(c2ccc(C)nc2)CC1`, for which the Inhibition % is on record as 4.08%. In the case of `O=C(C1CCOCC1)N1CCC(S(=O)(=O)F)CC1`, the Inhibition % was 30.7%.

Regarding `O=C(CCl)c1ccc(F)c(Cl)c1`, the Inhibition % worked out at 99.2%. For the molecule `Cn1cc(S(=O)(=O)F)c(N)n1`, the Inhibition % amounted to 7.95%. Regarding `COc1nc(C#N)sc1C`, the Inhibition % is on record as 2.94%. For the molecule `C=CC(=O)NC1CCCN(c2cccnc2)C1=O` (stereo not drawn), the Inhibition % was determined as 15.4%. Consider `O=C(CCl)Nc1ccc(N2CCCCCC2)cc1`, for which the Inhibition % worked out at 99.5%. In the case of `O=S(=O)(F)CCSc1nc2ccccc2o1` it was 70.3%; in that of `O=C1CCN1c1ccc(O)cc1`, 5.37%.

Take `Cc1ccc(Cl)c(OCC2CO2)c1` (stereo not drawn): the Inhibition % is on record as 7.81%.

On to `CN(C)C(=O)Oc1ccc2c(c1)OCO2`, for which the Inhibition % came out at -4.08%.

As to `COc1ccc(C2=NC(=Cc3csc(C)n3)C(=O)O2)cc1`, the Inhibition % turned out to be 14.1%. Regarding `CS(=O)(=O)NCCc1ccc(C(=O)CCl)cc1`, the Inhibition % stood at 82.8%.

With `Cc1nc(-c2ccco2)nc(S)c1C(=O)O`, the Inhibition % stood at 1.46%. Consider `Cc1cc2ncn(CC3CO3)c2cc1C` (stereo not drawn), for which the Inhibition % is on record as 20.8%.

Regarding `C=CC(=O)NC1CCc2cn(C(C)C)nc2C1` (stereo not drawn), the Inhibition % amounted to 11.9%.

For `CN(CC12CC3CC(CC(C3)C1)C2)C(=O)CCl`, the Inhibition % was determined as 9.71%. Take `Cc1csc(NC(=O)CS)n1`: the Inhibition % is on record as 71.5%. For `Cn1cnc2ccc(S(=O)(=O)F)cc21`, the Inhibition % was found to be 43.4%. Take `c1ccc(N2CCN(CC3OCCO3)CC2)cc1`: the Inhibition % was 5.86%. On to `C=CC(=O)NC1CC(OC)C12CCC2` (stereo not drawn), for which the Inhibition % is recorded as 3.73%. Consider `CN(C)C(=O)c1ccc(CNC(=O)CCl)cc1`, for which the Inhibition % is recorded as 2.36%. On to `O=C(O)CNC(=O)C12CC3CC(CC(Cl)(C3)C1)C2`, for which the Inhibition % was found to be 7.56%. Regarding `CC1CCC(N(C)C(=O)CCl)CC1` (stereo not drawn), the Inhibition % is 101%.

Regarding `C=CCNS(=O)(=O)C=Cc1ccccc1`, the Inhibition % was found to be 7.29%. For `COCC(C)NS(=O)(=O)C=Cc1ccc(Cl)cc1` (stereo not drawn), the Inhibition % is 13.7%. In the case of `O=C1OCCC1N1CCOC(c2nccs2)C1` (stereo not drawn) it was 13.9%; in that of `O=C(CCl)N1CCC(C(=O)N2CCCCCC2)CC1`, 15.1%. For `O=C(CCl)NCc1ccc(F)cc1C(F)(F)F`, the Inhibition % is on record as 13.5%.

For the molecule `COCCCS(=O)(=O)N1CCC(Cl)CC1`, the Inhibition % is given as 7.37%.

Consider `CCN(C(=O)CCl)C(C)c1ccc(F)cc1` (stereo not drawn), for which the Inhibition % came out at 9.9%.

As for `N#CC(=Cc1ccc(F)cc1)C(=O)O`, the Inhibition % amounted to 2.9%. Regarding `O=C1NC(c2ccccc2)C12CCCC2` (stereo not drawn), the Inhibition % is recorded as 3.32%. Turning to `N#CC(=Cc1ccc(O)c(O)c1)c1ccccn1`, the Inhibition % worked out at 3.18%. `C=CC(=O)N1CCC(Oc2cccnc2N2CCCC2)C1` (stereo not drawn): the Inhibition % was 13.2%. With `O=C(c1cccs1)N1CCCC(CS(=O)(=O)F)C1` (stereo not drawn), the Inhibition % came out at 90.1%. As to `CN1CN=C(S)NC1`, the Inhibition % is given as 3.57%. As to `O=C1Cc2cc(C(=O)CCl)ccc2N1`, the Inhibition % is given as 81.4%. Regarding `Cc1cc(B2OC(C)(C)C(C)(C)O2)ccc1N`, the Inhibition % was 8.63%. With `O=C(CN1C(=O)CCC1=O)Nc1cccc(Cl)c1`, the Inhibition % was determined as 7.52%. In the case of `CC1(C)C(=O)Nc2ccc(C(=O)CCl)cc21` it was 32.9%. As to `O=c1[nH]c(-c2ccc(S(=O)(=O)F)cc2)nc2sc3c(c12)CCC3`, the Inhibition % is recorded as 15.9%. Consider `Cc1n[nH]c(S)nc1=O`, for which the Inhibition % worked out at 2.15%.
